# Reference: the supplement of paper PMC10849652
# About 8,800 targets were measured; listed, in parts, are those with a hit and a random draw of the rest. About 0.5% of all pairs of compound and target were hits.
# Compound: O=C1NC(=O)C(c2cnc3ccccn23)=C1c1cn2c3c(cc(F)cc13)CN(C(=O)N1CCCCC1)CC2
# Assay: log2 fold change, soluble protein after heating vs DMSO (PISA); higher = thermal stabilisation; K562 lysate, 10 uM; active = over 0.2 and 3.5 SD of the protein, either way, in both replicates (recomputed)
# How it was run: (§1)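 Pellets of K562 cells were dounce-homogenised in PBS pH 7.4 with 1 mM MgCl2, and the crude extract was held at 1 mg/mL protein for a 30 min treatment with 10 μM compound. Aliquots were heated for 3 min over 48°C-58°C and pooled before NP-40 was added to 0.5% at 4°C. The supernatant from 21,000xg for 90 min was quantified by TMTpro 16plex LC-MS/MS with channel sums equalised. Values are reported from duplicates as log-two fold change in thermal stability relative to solvent controls.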
# UniProt Q14103, sequence (Q14103 whole entry, looked up): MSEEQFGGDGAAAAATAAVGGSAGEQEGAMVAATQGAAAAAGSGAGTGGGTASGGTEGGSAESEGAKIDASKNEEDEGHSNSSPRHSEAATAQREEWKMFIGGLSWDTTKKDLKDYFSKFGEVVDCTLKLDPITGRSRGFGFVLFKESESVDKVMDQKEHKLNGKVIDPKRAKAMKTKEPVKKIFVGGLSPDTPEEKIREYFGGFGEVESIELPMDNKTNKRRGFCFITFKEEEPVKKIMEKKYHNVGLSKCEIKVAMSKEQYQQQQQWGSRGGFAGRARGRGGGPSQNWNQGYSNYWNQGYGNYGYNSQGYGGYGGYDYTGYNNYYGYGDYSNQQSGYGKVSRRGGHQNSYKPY
# UniProt Q53GQ0, sequence (Q53GQ0 whole entry, looked up): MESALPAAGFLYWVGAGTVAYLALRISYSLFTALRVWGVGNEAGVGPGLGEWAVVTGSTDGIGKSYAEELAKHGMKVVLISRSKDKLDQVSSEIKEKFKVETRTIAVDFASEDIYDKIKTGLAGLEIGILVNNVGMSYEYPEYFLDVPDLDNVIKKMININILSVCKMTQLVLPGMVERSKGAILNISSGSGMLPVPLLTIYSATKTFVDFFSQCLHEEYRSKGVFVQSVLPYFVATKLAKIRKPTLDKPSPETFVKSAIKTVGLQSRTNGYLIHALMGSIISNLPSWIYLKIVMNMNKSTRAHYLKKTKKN
# UniProt Q03013, sequence (Q03013 whole entry, looked up): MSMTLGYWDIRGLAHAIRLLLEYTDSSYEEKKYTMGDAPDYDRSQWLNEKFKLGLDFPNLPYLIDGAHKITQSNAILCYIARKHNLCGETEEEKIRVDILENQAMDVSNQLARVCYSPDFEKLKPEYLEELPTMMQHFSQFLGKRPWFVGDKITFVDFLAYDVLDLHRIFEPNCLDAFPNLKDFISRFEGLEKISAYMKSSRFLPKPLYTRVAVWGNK
# UniProt Q15046, sequence (Q15046 whole entry, looked up): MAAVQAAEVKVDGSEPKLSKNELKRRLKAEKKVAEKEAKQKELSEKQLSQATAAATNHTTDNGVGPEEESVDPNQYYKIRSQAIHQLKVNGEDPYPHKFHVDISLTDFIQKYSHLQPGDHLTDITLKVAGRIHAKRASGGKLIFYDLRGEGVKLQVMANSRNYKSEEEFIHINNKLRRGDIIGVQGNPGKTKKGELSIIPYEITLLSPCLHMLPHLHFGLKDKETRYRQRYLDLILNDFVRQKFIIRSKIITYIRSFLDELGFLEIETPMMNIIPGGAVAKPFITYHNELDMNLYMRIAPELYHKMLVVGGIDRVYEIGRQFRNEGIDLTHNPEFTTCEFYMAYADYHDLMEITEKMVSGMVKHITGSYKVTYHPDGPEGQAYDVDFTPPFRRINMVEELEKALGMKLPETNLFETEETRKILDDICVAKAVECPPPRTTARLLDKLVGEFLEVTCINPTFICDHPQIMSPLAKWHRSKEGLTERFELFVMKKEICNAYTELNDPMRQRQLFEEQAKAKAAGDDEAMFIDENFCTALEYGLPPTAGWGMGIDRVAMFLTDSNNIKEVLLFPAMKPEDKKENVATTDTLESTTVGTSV
# UniProt Q969S8, sequence (Q969S8 whole entry, looked up): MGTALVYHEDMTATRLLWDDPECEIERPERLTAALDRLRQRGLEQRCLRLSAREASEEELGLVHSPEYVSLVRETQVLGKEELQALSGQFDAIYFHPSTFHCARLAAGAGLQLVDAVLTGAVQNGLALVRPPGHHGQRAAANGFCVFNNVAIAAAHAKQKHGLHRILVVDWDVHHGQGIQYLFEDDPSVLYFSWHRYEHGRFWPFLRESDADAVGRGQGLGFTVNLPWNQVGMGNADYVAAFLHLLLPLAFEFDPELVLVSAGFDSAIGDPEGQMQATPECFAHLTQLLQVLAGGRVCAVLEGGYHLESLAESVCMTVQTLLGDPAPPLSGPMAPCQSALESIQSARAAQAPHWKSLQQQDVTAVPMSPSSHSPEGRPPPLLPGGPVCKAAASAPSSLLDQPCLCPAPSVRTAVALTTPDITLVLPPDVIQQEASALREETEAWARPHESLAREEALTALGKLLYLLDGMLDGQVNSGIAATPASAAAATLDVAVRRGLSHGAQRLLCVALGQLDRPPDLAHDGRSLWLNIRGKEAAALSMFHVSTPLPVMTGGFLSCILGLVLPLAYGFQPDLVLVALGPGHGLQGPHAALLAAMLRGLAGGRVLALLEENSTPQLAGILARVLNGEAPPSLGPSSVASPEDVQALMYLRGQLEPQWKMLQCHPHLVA
# UniProt Q01581, sequence (Q01581 whole entry, looked up): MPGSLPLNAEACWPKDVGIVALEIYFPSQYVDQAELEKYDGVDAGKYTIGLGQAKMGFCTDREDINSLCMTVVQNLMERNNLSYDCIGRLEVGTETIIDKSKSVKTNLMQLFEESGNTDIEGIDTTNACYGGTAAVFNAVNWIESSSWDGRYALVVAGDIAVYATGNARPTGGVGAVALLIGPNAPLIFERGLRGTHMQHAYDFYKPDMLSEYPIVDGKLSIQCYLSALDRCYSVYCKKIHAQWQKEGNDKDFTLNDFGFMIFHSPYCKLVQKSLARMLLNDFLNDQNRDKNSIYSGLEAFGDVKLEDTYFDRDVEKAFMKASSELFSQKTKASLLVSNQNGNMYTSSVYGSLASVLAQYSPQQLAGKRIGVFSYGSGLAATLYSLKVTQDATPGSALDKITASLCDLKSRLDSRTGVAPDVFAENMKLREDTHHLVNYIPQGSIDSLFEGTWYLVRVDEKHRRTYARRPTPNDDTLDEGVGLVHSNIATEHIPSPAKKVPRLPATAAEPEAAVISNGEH
# UniProt P15260, sequence (P15260 whole entry, looked up): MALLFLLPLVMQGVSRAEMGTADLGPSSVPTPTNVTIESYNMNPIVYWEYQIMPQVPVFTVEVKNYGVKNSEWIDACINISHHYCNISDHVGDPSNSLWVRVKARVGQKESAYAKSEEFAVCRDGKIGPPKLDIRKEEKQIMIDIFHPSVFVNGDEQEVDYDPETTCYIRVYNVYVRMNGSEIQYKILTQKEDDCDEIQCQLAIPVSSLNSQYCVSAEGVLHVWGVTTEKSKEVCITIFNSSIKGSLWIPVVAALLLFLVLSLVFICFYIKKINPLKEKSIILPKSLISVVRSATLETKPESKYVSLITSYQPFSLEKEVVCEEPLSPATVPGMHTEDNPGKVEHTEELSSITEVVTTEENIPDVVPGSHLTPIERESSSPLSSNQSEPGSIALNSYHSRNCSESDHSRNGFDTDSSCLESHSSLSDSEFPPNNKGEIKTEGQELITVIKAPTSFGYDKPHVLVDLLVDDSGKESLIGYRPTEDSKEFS
# UniProt A6NDN3, sequence (A6NDN3 whole entry, looked up): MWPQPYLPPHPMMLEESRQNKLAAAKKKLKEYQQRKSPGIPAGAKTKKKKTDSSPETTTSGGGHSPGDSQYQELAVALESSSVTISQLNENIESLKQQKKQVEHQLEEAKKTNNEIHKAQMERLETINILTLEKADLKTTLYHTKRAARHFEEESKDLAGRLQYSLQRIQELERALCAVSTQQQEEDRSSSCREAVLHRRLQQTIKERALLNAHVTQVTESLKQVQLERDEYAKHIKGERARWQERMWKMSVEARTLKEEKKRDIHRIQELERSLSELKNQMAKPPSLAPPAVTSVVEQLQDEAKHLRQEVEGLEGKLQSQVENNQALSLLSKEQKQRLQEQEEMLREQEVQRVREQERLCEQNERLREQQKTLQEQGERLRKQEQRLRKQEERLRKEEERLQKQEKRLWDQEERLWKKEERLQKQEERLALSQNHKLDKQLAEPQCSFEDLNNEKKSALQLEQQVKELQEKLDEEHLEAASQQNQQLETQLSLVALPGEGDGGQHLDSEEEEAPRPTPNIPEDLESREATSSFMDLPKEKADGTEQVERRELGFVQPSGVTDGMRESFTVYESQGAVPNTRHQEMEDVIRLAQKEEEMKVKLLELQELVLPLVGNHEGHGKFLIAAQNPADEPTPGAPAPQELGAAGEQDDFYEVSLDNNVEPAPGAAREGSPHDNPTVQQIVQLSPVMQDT
# UniProt Q9NVX7, sequence (Q9NVX7 whole entry, looked up): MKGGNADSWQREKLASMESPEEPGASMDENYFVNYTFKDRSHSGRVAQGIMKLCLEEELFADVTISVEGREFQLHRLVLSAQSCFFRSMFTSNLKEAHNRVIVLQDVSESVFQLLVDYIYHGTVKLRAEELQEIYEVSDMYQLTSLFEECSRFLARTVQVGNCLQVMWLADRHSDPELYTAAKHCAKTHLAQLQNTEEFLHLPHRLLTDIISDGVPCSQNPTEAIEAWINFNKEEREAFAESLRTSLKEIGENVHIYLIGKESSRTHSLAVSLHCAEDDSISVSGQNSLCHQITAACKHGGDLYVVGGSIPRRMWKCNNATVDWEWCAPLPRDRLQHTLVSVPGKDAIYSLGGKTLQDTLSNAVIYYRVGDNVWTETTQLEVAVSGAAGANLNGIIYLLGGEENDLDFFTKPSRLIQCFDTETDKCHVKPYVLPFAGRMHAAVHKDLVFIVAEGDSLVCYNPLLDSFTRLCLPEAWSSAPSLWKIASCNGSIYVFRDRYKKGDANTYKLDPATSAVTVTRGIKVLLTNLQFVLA
# UniProt P02724, sequence (P02724 whole entry, looked up): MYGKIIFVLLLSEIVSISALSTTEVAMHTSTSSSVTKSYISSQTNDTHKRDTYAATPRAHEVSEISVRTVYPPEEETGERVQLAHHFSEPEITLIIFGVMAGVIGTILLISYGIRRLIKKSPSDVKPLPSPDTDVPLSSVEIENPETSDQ
# UniProt Q6DN03, sequence (Q6DN03 whole entry, looked up): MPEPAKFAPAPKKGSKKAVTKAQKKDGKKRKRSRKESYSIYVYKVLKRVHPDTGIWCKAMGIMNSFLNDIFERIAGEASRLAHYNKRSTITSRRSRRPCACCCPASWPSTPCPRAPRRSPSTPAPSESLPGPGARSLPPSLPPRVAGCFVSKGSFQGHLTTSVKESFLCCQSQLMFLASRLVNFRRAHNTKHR
# UniProt P04792, sequence (P04792 whole entry, looked up): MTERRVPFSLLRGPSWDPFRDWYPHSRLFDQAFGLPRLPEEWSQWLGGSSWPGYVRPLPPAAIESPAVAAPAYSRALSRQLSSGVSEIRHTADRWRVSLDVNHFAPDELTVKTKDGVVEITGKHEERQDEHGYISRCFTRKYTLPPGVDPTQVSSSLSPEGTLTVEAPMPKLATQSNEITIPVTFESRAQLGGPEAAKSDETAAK
row,Target,log2 fold change
1,HSD17B10 (UniProt Q99714),-0.025 (inactive)
2,GOLGA6B (UniProt A6NDN3),0.353 (active)
3,KARS1 (UniProt Q15046),-0.026 (inactive)
4,HSD17B12 (UniProt Q53GQ0),-0.078 (inactive)
5,HNRNPD isoform 2 (UniProt Q14103),0.063 (inactive)
6,GNB1 (UniProt P62873),-0.037 (inactive)
7,HTT (UniProt P42858),0 (inactive)
8,IFNGR1 (UniProt P15260),0.046 (inactive)
9,GPX4 (UniProt P36969),-0.023 (inactive)
10,HECTD4 (UniProt J3KPF0),0.032 (inactive)
11,GSTCD (UniProt Q8NEC7),-0.027 (inactive)
12,HACE1 (UniProt Q8IYU2),0.084 (inactive)
13,HK1 isoform 2 (UniProt P19367),-0.002 (inactive)
14,HDAC10 (UniProt Q969S8),-0.032 (inactive)
15,HMGA1 (UniProt P17096),0.038 (inactive)
16,GTF2H1 (UniProt P32780),-0.024 (inactive)
17,ITM2B (UniProt Q9Y287),0.004 (inactive)

row,Target,log2 fold change
1,HIST2H2BC (UniProt Q6DN03),-0.019 (inactive)
2,HADHB (UniProt P55084),0.269 (inactive)
3,HMGCS1 (UniProt Q01581),0.013 (inactive)
4,HSPB1 (UniProt P04792),-0.001 (inactive)
5,KDM6A (UniProt O15550),-0.009 (inactive)
6,HDAC1 (UniProt Q13547),-0.015 (inactive)
7,GSTM4 (UniProt Q03013),0.012 (inactive)
8,ILKAP (UniProt Q9H0C8),-0.024 (inactive)
9,IMMT (UniProt C9J406),-0.002 (inactive)
10,HADHA (UniProt P40939),0.302 (inactive)
11,HNRNPD isoform 3 (UniProt Q14103),0.09 (inactive)
12,"HDLBP, A0A024R4E5",0.004 (inactive)
13,HNRNPH2 (UniProt P55795),-0.054 (inactive)
14,IL18R1 (UniProt Q13478),0.075 (inactive)
15,INTS7 (UniProt Q9NVH2),0.189 (inactive)
16,KBTBD4 isoform 2 (UniProt Q9NVX7),-0.023 (inactive)
17,GYPA (UniProt P02724),-0.04 (inactive)

# Compound: c1cn2cc(-c3ccc4cn[nH]c4c3)nc(Nc3ccc(N4CCOCC4)cc3)c2n1 [entospletinib]
# Assay: as above
# How it was run: as §1
row,Target,log2 fold change
1,HSD17B10 (UniProt Q99714),-0.004 (inactive)
2,GOLGA6B (UniProt A6NDN3),-0.084 (inactive)
3,KARS1 (UniProt Q15046),0.006 (inactive)
4,HSD17B12 (UniProt Q53GQ0),0.041 (inactive)
5,HNRNPD isoform 2 (UniProt Q14103),-0.006 (inactive)
6,GNB1 (UniProt P62873),0.054 (inactive)
7,HTT (UniProt P42858),-0.042 (inactive)
8,IFNGR1 (UniProt P15260),-0.042 (inactive)
9,GPX4 (UniProt P36969),0.037 (inactive)
10,HECTD4 (UniProt J3KPF0),0.001 (inactive)
11,GSTCD (UniProt Q8NEC7),-0.066 (inactive)
12,HACE1 (UniProt Q8IYU2),0.012 (inactive)
13,HK1 isoform 2 (UniProt P19367),0.011 (inactive)
14,HDAC10 (UniProt Q969S8),0.053 (inactive)
15,HMGA1 (UniProt P17096),-0.011 (inactive)
16,GTF2H1 (UniProt P32780),0.035 (inactive)
17,HIST2H2BC (UniProt Q6DN03),-0.062 (inactive)

row,Target,log2 fold change
1,HADHB (UniProt P55084),0.063 (inactive)
2,HMGCS1 (UniProt Q01581),-0.002 (inactive)
3,HSPB1 (UniProt P04792),0.013 (inactive)
4,KDM6A (UniProt O15550),-0.02 (inactive)
5,HDAC1 (UniProt Q13547),0.008 (inactive)
6,GSTM4 (UniProt Q03013),-0.03 (inactive)
7,ILKAP (UniProt Q9H0C8),-0.001 (inactive)
8,IMMT (UniProt C9J406),-0.172 (inactive)
9,HADHA (UniProt P40939),0.027 (inactive)
10,HNRNPD isoform 3 (UniProt Q14103),0 (inactive)
11,"HDLBP, A0A024R4E5",0.009 (inactive)
12,HNRNPH2 (UniProt P55795),0.002 (inactive)
13,IL18R1 (UniProt Q13478),-0.084 (inactive)
14,INTS7 (UniProt Q9NVH2),0.03 (inactive)
15,KBTBD4 isoform 2 (UniProt Q9NVX7),-0.012 (inactive)
16,GYPA (UniProt P02724),0.019 (inactive)
